Reference: PubChem BioAssay AID652010 (The Scripps Research Institute Molecular Screening Center, 2013)
In all, about 370,000 compounds went through this assay and about 4,100 (1.1%) were called active.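 How the source made its calls: active means inhibition above the mean over all tested compounds plus 3 SD (cut at about 3.6% in these data); inactive means the rest.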 Only a selection was taken, and actives are over-represented in it overall.

Test: DAX1 (NR0B1) inhibitors on StAR promoter, primary screen, cell-based, luminescence, SF-1 (NR5A1), full-length DAX-1 (AID 652010);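 further: 0% = DAX-1 cells with DMSO and 100% = cells lacking DAX-1 with DMSO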
Conditions: HEK293T StAR-luciferase reporter, SF-1/DAX-1 repression relief; at 6.8 µM; stronger effect = higher value

| SMILES | inhibition |
| --- | --- |
| COC(=O)c1cc2c(c3c4ccccc4n(S(=O)(=O)c4cccc(C)c4)c13)C(=O)N(Cc1ccccc1)C2 | -1.85% (inactive) |
| CC(=O)c1ccc(S(=O)(=O)NCC2CCN(C(=O)C(=O)c3cccs3)CC2)cc1 | -0.63% (inactive) |
| O=C(OC12CCCN(C1)/C(=C/c1ccccc1)C2)c1ccco1 (stereo unspecified) | 0.04% (inactive) |
| Nc1ccc(C(=O)Nc2ccccc2N)cc1 | 15.9% (active) |
| COCCNC(=S)N(C)[C@H]1C[C@H]2c3[nH]c4ccccc4c3CCN2C[C@H]1[C@H](C)O | 1.22% (inactive) |
| c1csc(-c2nnc(SCc3nc4ccccc4[nH]3)o2)c1 | -0.62% (inactive) |
| Cc1ccc(/C=N/NC(=O)COc2ccccc2-c2ccccc2)cc1 | 4.21% (active) |
| O=C(CSc1nnc(-c2ccco2)o1)NCC(=O)c1ccccc1 | 1.51% (inactive) |
| NC(=O)CSc1nnc(NC(=O)c2ccc3ccccc3c2)s1 | 6.15% (active) |
| CN(CCc1ccccc1)C(=O)Cn1nc(-c2ccccc2)ccc1=O | -1.5% (inactive) |
| O=C(CCc1ccccc1)Nc1ncc([N+](=O)[O-])s1 | 4.52% (active) |
| CC(=O)N1C[C@@H](CO)[C@@H](N(C)C(=O)C(C)(C)C)C[C@H]1c1ccccc1Br | 0.98% (inactive) |
| O=S1(=O)c2c(cccc2N2CC[C@H](O)C2)O[C@@H]2CCN1C2 | -0.61% (inactive) |
| O=C(c1ccco1)N1CCN(C(=O)c2cc(-c3ccccc3F)no2)CC1 | 0.38% (inactive) |
| COC(=O)c1cc(S(=O)(=O)N2CCN(C(=O)C3CCCO3)CC2)cn1C (stereo unspecified) | 0.73% (inactive) |
| CC(c1ccc(N)cc1)c1cn(C)c2ccccc12 (stereo unspecified) | -0.01% (inactive) |
| Cc1ccc(-n2c(SCC(=O)Nc3ccc(S(=O)(=O)Nc4nccs4)cc3)nnc2-c2ccccn2)cc1 | 0.28% (inactive) |
| O=C(Nc1cc(F)ccc1F)c1ccc2c(=O)n3c(nc2c1)CCC3 | 3.87% (active) |
| COc1cc(OC)c(C(=O)NNC(=O)c2ccc(NS(=O)(=O)c3cccs3)cc2)cc1OC | 4.51% (active) |
| Cc1cc(C)c(C)c(S(=O)(=O)N2CCN(C(=O)c3ccc4c(=O)n5c(nc4c3)CCC5)CC2)c1C | 5.04% (active) |
| CC(C)(C)c1ccc(/C=C/C(=O)NCCCn2ccnc2)cc1 | 0.37% (inactive) |

| SMILES | inhibition |
| --- | --- |
| Cc1nn(Cc2ccc(Cl)c(Cl)c2)c(C)c1NC(=O)c1cc(C2CC2)on1 | -1.2% (inactive) |
| COC(=O)C1=C(C)N(Cc2ccccc2C(F)(F)F)C(=NCC2CC2)NC1c1cccc(Cl)c1 (stereo unspecified) | 0.1% (inactive) |
| CC(=O)Nc1cccc(C(=O)OCC(=O)NCc2cc(C)c(O)c(C)c2)c1 | 2.37% (inactive) |
| CCC(=O)Nc1ccc2c(c1)C(=O)N(C)[C@H]1CC[C@H](CC(=O)NCCOC)O[C@@H]1CO2 | 0.92% (inactive) |
| Cc1ccc(S(=O)(=O)N2C[C@H]3n4c(=O)ccc(=O)n4C[C@H](OC(=O)NC4CCCC4)[C@@]3(O)C2)cc1 | -0.77% (inactive) |
| CC(=O)c1ccc(NC(=O)CCc2nnc3ccc(NCc4ccco4)nn23)cc1 | 4.34% (active) |
| CSCCC(NC(=O)c1ccco1)C(=O)NCCc1ccc(F)cc1 (stereo unspecified) | 0.47% (inactive) |
| Cc1ccc(OCCCC(=O)Nc2ccc3c(c2)OCCO3)cc1 | -0.75% (inactive) |
| Cc1ccc(C(=O)Nc2nnc(C3=COCCO3)o2)cc1C | 1.49% (inactive) |
| C=CCN1C(=O)[C@@H](CC(=O)NCCCCc2ccccc2)[C@]2(C(=O)OCC)CCCCC/C=C/12 | -0.85% (inactive) |
| COc1ccc(-n2c(COc3ccccc3)nnc2SCC(=O)Nc2ccc3c(c2)OCO3)cc1 | -0.36% (inactive) |
| CCOC(=O)c1csc(NC(=O)C2CCCN(S(=O)(=O)c3ccc(Cl)s3)C2)n1 (stereo unspecified) | -2.18% (inactive) |
| O=CN1CCN(C(=O)c2ccc(Br)o2)CC1 | -0.07% (inactive) |
| COc1ccc(N2C(=O)CN=C2Nc2cccc(C)c2C)cc1OC | -0.59% (inactive) |
| Cc1cc(Br)ccc1NC(=S)NC1CCCC1 | 0.19% (inactive) |
| COc1cc(OC)cc(-c2nc(=S)n3ccsc3n2)c1 | -0.3% (inactive) |
| CCOc1ccc(NC(=O)C2CCCN(C(=O)Nc3ccccc3)C2)cc1 (stereo unspecified) | -0.8% (inactive) |
| CCCCCCNC(=O)O[C@H]1CN(C(=O)OC(C)C)N(C(=O)OC(C)C)[C@@H]2CN(S(=O)(=O)c3ccc(C)cc3)C[C@]12O | 4.45% (active) |
| CCOC(=O)c1c(S(=O)(=O)Nc2ccc(CN3CCC(C)CC3)cc2)c(C)n(C)c1C | 5.11% (active) |
| Cc1ccc(NC(=O)CC2C(=O)N(Cc3ccccc3)C(=S)N2NC(=O)c2cccc(F)c2)c(C)c1 (stereo unspecified) | -0.22% (inactive) |
| O=S1(=O)c2ccc(N3CCN(Cc4ccccc4F)CC3)cc2Oc2ccccc2CN1Cc1cn(Cc2ccc(Cl)cc2)nn1 | -0.86% (inactive) |

| SMILES | inhibition |
| --- | --- |
| O=C(Nc1cc(-c2nc3ncccc3o2)ccc1Cl)c1ccco1 | -1.38% (inactive) |
| O=C(c1c[nH]c2ccccc12)N1CCC(Oc2cccnc2)CC1 | -0.43% (inactive) |
| CC(=O)Nc1cccc(-c2csc(Nc3cccc(C)n3)n2)c1 | 4.69% (active) |
| O=C(NC1CCCCN(Cc2ccc(Cl)cc2)C1=O)c1ccc(Br)cc1 (stereo unspecified) | -1.64% (inactive) |
| Nc1nonc1-n1nnc(C(=O)N/N=C/c2ccc(Cl)cc2)c1-c1ccc2c(c1)OCO2 | 0.01% (inactive) |
| O=C(CSc1nc2c(c(=O)[nH]1)CCCC2)N1CCCCC1 | -0.21% (inactive) |
| O=c1oc(-c2ccccc2NS(=O)(=O)c2ccc(Cl)cc2)nc2ccccc12 | 0.22% (inactive) |
| COc1cccc(CSc2nnc(-c3cccnc3)n2Cc2ccccc2)c1 | 1.04% (inactive) |
| COc1ccccc1CN(C)C(=O)c1cc2ccccc2o1 | -0.34% (inactive) |
| FC(F)(F)Oc1ccc(-c2cn3cccnc3n2)cc1 | 1.35% (inactive) |
| O=C(/C=C/c1ccccc1)Nc1nnc(SCC(=O)c2ccc3ccccc3c2)s1 | 0.17% (inactive) |
| COc1cccc(-c2cnc(OC(C)(C)C)nc2OC(C)(C)C)c1 | -0.07% (inactive) |
| Cc1ccc(Nc2c(F)c(F)c(F)c(F)c2C(=O)O)c(C)c1 | 0.38% (inactive) |
| O=C(c1cc(-c2cccs2)on1)N1CCCCC1 | 4.8% (active) |
| S=C(NN=Cc1ccccn1)Nc1ccccn1 | 3.77% (active) |
| O=C(CSc1nc2ccccc2n1Cc1ccccc1)NNC(=S)Nc1ccccc1 | -1.17% (inactive) |
| Cc1ccc(-n2c(SCC(=O)Nc3cccc4ccccc34)nnc2-c2ccccn2)cc1 | -0.57% (inactive) |
| Cc1ccc(C(=O)C2CCN(CC(=O)NCCC(C)C)CC2)cc1 | -0.3% (inactive) |
| O=C(CNC(=O)c1ccc2ccccc2c1)Nc1ncccc1O | 1.3% (inactive) |
